# An excerpt weighted towards active compounds, which were near 19% of everything screened.
# HT1080-NT tox: qHTS for induction of synthetic lethality in tumor cells producing 2HG: qHTS for the HT-1080-NT fibrosarcoma cell line | HT-1080-NT fibrosarcoma viability, CellTiter-Glo ATP luminescence, 48 h | Potency, µM (series often up to 46.1 µM), for inactives: at the top dose activity, negative = less viability, usual class: cytotoxic | hit rate 1.6% among 360,000 | AID 686970, 2013;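 note: NT is the 2HG producing partner of a matched IDH1 knockdown line; 0% = DMSO-treated cells and -100% = media-only wells without cells; nearly all actives have a fitted effect of over 55% in size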
#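 HT-1080-NT fibrosarcoma cells (2HG-overproducing), 750 cells/well in RPMI with 5% FBS, dosed after 2 h and incubated 48 h at 37C. CellTiter-Glo luminescence normalized to DMSO and no-cell wells; concentration-response curves fitted and classed.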
# HT1080 IDH1KD tx: qHTS for induction of synthetic lethality in tumor cells producing 2HG: qHTS for the HT-1080-IDH1KD cell line; HT-1080 IDH1 knockdown viability, ATP luminescence, 48 h; hit rate 2% among 360,000; Potency, µM (highest dose often 46.1 µM), inactives show at the top dose activity, negative = toxicity, actives largely listed as cytotoxic;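 note: 0% = DMSO wells and -100% = cell-free medium wells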
#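 After a 2 h attachment period, IDH1KD HT-1080 cells took pin-transferred compound for 48 h at 37 °C; ATP-based luminescence after 10 min room-temperature reagent incubation reported viability.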
# DT40 TDP1 no CPT: qHTS for Inhibitors of human tyrosyl-DNA phosphodiesterase 1 (TDP1): qHTS in cells in absence of CPT; DT40 Tdp1-/- hTDP1 cells, no CPT, ATP luminescence, 48 h; Potency, µM (top dose mostly 46.2 µM), for inactives: at the highest dose activity change, negative = growth inhibition, usual class: inhibitors; hit rate 15% among 420,000; note: nearly all actives have a fitted effect of over 55% in size
#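 Chicken DT40 Tdp1-/- cells complemented with human TDP1, screened without camptothecin (DMSO vehicle only), 400 cells/well. Compounds pin-transferred, cells incubated at 37 °C for at least 48 hr. Growth read as ATP-dependent luminescence (CellTiter-Glo, 30 min at RT).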
# KB-3-1 cytotox: qHTS assay for MDR1-selective chemotherapeutics: Primary screen using the parental adenocarcinoma cell KB-3-1; KB-3-1 viability, CellTiter-Glo ATP luminescence, 72 h; Potency, µM (doses to about 46.1 µM), usual class: cytotoxic; hit rate 1.4% among 400,000; AID 1347075, 2019; note: nearly all actives have a fitted effect of over 60% in size
#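 Luminescent ATP read-out (CellTiter-Glo) measures survival of drug-naive KB-3-1 cells after 72 h compound exposure at 37 °C. Titration series was screened from lowest to highest concentration, with DMSO vehicle plates as background controls.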
# KB-V1 MDR tox: qHTS assay for MDR1-selective chemotherapeutics: Primary screen using the drug-selected MDR subline cells KB-V1 | KB-V1 MDR cells viability, CellTiter-Glo, 72 h | AID 1347076, 2019 | Potency, µM (doses to about 46.1 µM), most hits filed as cytotoxic | hit rate 3.4% among 400,000; note: nearly all actives have a fitted effect of over 60% in size
#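 In this primary screen, KB-V1 cells overexpressing P-gp are incubated with library compounds (lowest to highest concentration) for 72 h at 37 degrees C before a luminescent ATP viability read.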
# DT40 TDP1 CPT: qHTS for Inhibitors of human tyrosyl-DNA phosphodiesterase 1 (TDP1): qHTS in cells in presence of CPT; Potency, µM (doses to about 46.2 µM), for inactives: at the top dose activity change, negative = growth inhibition, hits mostly inhibitors; hit rate 12% among 420,000; chicken DT40 Tdp1-/-;hTDP1 cells + 20 nM CPT, ATP luminescence, 48 h; AID 686979, 2013; note: nearly all actives have a fitted effect of over 55% in size
#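 Chicken DT40 Tdp1-/- cells stably complemented with human TDP1 were seeded at 400 cells/well in medium containing 20 nM camptothecin, exposed to pin-transferred compounds, and grown at 37 °C for at least 48 hr. Viability was read as ATP luminescence.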
# An asterisk follows results filed as active; i = inactive; ? = inconclusive; . = not tested or not shown. Calls come from the whole dose curve; as a rule, active = well fitted curve in the direction sought with a large enough effect; inconclusive = small, poorly fitted or top-dose-only effect, or another doubt; inactive = no such curve, though single readings can be large; an effect the other way counts as inactive or inconclusive. Unless noted, % is set by controls: 0 for no effect and ±100 for the full control effect; potency is the fitted concentration of half-maximal effect.
SMILES,HT1080-NT tox,HT1080 IDH1KD tx,DT40 TDP1 no CPT,KB-3-1 cytotox,KB-V1 MDR tox,DT40 TDP1 CPT
O=C(c1c(F)cccc1F)N(Cc1ccccc1)Cc1ccccc1,-10%,-1%,12µM*,i,i,12µM*
O=c1[nH]c(CO)nc2c1oc1ccccc12,0%,-11%,1%,i,i,9%
CCCCN(CCC#N)c1ccc(/C=C/c2ccnc3ccccc23)cc1,.,.,10µM*,?,18µM*,10µM*
CC(C)[C@H](NC(=O)Nc1ccc(Oc2ccccc2)cc1)C(=O)O,1%,6%,13µM*,i,i,12µM*
Cc1ccc(NC(=O)CN(C)C(=O)c2ccc3[nH]c4c(c3c2)CC(C)CC4)cc1 (stereo unspecified),-17%,-17%,-37%,?,15µM*,?
CCCC[C@@H]1C[C@H]1[C@@H](NC(=O)c1cccs1)c1ccc(Cl)cc1,?,?,15µM*,?,?,29µM*
COc1ccc(C(=O)C(CCC(CNC(C)(C)C)C(=O)c2ccc(OC)cc2)CNC(C)(C)C)cc1 (stereo unspecified),?,4.6µM*,5.2µM*,?,?,5.2µM*
Cc1ccc(C(CC(=O)O)NC(=O)CN2C(=O)c3ccccc3C2=O)cc1 (stereo unspecified),7%,9%,3%,i,i,-1%
CCOC(=O)N1CCN(C(=O)C(=O)NN)CC1,2%,-4%,-2%,i,i,1%
O=C(Nc1ccc2c(c1)OCCO2)c1cc2ccccc2o1,-16%,-4%,?,i,?,-29%
CC(C)COc1ccc(C(=O)Nc2ccc(NC(=O)c3ccco3)cc2)cc1,-2%,12%,?,i,i,?
O=C(Nc1cccnc1)c1ccc(COCC(F)(F)F)cc1,-14%,-4%,7%,i,?,13%
CC(=O)c1c(N2CCN(Cc3ccccc3)CC2)[nH]c(-c2ccccc2)nc1=S,0%,0%,?,i,?,?
CCCn1c(N)c(C(=O)CSc2n[nH]c(-c3ccccc3F)n2)c(=O)n(C)c1=O,1%,-9%,23µM*,i,i,21µM*
Cc1ccc2c(c1)C=CC(C#N)N2C(=O)c1ccccc1 (stereo unspecified),1.6µM*,1.5µM*,1.8µM*,4.6µM*,9.2µM*,1.6µM*
Cc1csc2c(N3CCN(C(=O)Nc4ccccc4)CC3)ncnc12,-29%,-18%,16µM*,i,i,9.2µM*
CC(CNC(=O)Cn1cnc2c(NCc3ccccc3)ncnc21)c1ccccc1 (stereo unspecified),0%,1%,-23%,i,i,-3%
CC(=O)N1CCN(S(=O)(=O)c2cccc(C(=O)NNC(=O)COc3ccc(F)cc3)c2)CC1,-3%,-10%,-3%,i,i,-1%
CC(C)C[C@@H]1COc2cc(N(C)CCO)ccc2S(=O)(=O)N1,9%,7%,3%,i,?,2%
Cc1cccc(C)c1Nc1c(-c2ccsc2)nc2ccc(Cl)cn12,.,.,7.3µM*,i,i,?
CC(C)c1onc(C(=O)N2CCN(Cc3ccccc3)CC2)c1[N+](=O)[O-],12%,1%,-21%,i,i,?
CCN(CC)CCOC(=O)c1ccc(N/C=C(/C#N)c2nc(-c3ccc(OC)c(OC)c3)cs2)cc1,23µM*,-20%,4.6µM*,i,i,-106%
CCOc1cccc(C2C(C(=O)c3ccc(C)o3)=C(O)C(=O)N2Cc2ccccc2)c1 (stereo unspecified),13%,15%,5%,i,8.2µM*,?
COCC(=O)Nc1ccccc1-c1ccccc1,-4%,-2%,17%,i,i,-9%
Cc1ccc(S(=O)(=O)Nc2ccc(-c3nc4ccc(C)cc4s3)cc2)cc1,0%,-21%,?,i,i,?
SMILES,HT1080-NT tox,HT1080 IDH1KD tx,DT40 TDP1 no CPT,KB-3-1 cytotox,KB-V1 MDR tox,DT40 TDP1 CPT
O=c1ccn([C@@H]2O[C@H](CNCc3cccn3-c3ccncc3)[C@@H](O)[C@H]2O)c(=O)[nH]1,-17%,3%,-20%,i,i,?
CC(=O)c1cccc(N=C2NC(=O)CS2)c1,8%,9%,5%,i,6.5µM*,9%
CCOC(=O)c1oc2cc(O)c(CC)cc2c(=O)c1-c1cscn1,-10%,8%,-16%,i,i,-6%
O=C1N[C@@H](Cc2c[nH]c3ccccc23)COC(=O)[C@H](Cc2ccc(F)cc2)C/C=C\C[C@@H]1CC(=O)N(CCO)Cc1ccccc1,?,?,?,?,i,?
Cc1cc(C)c(S(=O)(=O)c2ccccc2C(C)C)c(=O)[nH]1,4%,-4%,3%,i,i,1%
Cc1cccc(OCc2nc3ccccc3n2C)c1,3%,15%,?,i,i,?
C=CCN1C(=O)C2(C(C#N)=C(N)Oc3n[nH]c(CCC)c32)c2ccccc21 (stereo unspecified),8%,6%,-12%,i,i,10%
Cc1cccc(-c2nc(Cn3c(SCc4cccc(C(F)(F)F)c4)nc4ccncc43)c(C)o2)c1,.,.,?,i,i,15µM*
CN(C)c1nc2ncn(Cc3ccccc3)c2c(=O)[nH]1,6%,3%,28%,i,i,-2%
CC(=O)c1cccc(S(=O)(=O)N2CCN(c3nc4cc(C)cc(C)c4cc3C#N)CC2)c1,2%,2%,?,i,i,15µM*
